IP6K1 inhibitor – blocks human inositol hexakisphosphate kinase 1; activity change, % (series mostly up to about 58 µM); IP6K1 kinase, ADP-Glo luminescence, 2 h; hits give low values; 0.81% of 140,000 active; AID 1645851; in the data active = activity change below about -25%; note: % is set by controls: 0 for no effect and ±100 for the full control effect
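ADP-Glo luminescence measures ADP made by human IP6K1 during a 2 h RT reaction with ATP/IP6 (mix at 1.3 mM/130 uM); top library doses 57.5 and 19.1 uM final.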
KDM5B inh – KDM5B demethylase inhibition; Q9UGL1; KDM5B demethylase, FDH-coupled NADH fluorescence (FDH is formaldehyde dehydrogenase); Potency, µM (series often up to 57.7 µM), most hits filed as inhibitors; 2.6% of 220,000 active; AID 1347165; active = well fitted inhibition curve with a large enough effect; inconclusive = small, poorly fitted or top-dose-only effect; inactive = no such curve, though single readings can be large or run the other way; note: potency is the fitted concentration of half-maximal effect; 0% is about no effect; nearly all actives have a fitted effect of over 70% in size
Target sequence (Q9UGL1 whole entry, looked up): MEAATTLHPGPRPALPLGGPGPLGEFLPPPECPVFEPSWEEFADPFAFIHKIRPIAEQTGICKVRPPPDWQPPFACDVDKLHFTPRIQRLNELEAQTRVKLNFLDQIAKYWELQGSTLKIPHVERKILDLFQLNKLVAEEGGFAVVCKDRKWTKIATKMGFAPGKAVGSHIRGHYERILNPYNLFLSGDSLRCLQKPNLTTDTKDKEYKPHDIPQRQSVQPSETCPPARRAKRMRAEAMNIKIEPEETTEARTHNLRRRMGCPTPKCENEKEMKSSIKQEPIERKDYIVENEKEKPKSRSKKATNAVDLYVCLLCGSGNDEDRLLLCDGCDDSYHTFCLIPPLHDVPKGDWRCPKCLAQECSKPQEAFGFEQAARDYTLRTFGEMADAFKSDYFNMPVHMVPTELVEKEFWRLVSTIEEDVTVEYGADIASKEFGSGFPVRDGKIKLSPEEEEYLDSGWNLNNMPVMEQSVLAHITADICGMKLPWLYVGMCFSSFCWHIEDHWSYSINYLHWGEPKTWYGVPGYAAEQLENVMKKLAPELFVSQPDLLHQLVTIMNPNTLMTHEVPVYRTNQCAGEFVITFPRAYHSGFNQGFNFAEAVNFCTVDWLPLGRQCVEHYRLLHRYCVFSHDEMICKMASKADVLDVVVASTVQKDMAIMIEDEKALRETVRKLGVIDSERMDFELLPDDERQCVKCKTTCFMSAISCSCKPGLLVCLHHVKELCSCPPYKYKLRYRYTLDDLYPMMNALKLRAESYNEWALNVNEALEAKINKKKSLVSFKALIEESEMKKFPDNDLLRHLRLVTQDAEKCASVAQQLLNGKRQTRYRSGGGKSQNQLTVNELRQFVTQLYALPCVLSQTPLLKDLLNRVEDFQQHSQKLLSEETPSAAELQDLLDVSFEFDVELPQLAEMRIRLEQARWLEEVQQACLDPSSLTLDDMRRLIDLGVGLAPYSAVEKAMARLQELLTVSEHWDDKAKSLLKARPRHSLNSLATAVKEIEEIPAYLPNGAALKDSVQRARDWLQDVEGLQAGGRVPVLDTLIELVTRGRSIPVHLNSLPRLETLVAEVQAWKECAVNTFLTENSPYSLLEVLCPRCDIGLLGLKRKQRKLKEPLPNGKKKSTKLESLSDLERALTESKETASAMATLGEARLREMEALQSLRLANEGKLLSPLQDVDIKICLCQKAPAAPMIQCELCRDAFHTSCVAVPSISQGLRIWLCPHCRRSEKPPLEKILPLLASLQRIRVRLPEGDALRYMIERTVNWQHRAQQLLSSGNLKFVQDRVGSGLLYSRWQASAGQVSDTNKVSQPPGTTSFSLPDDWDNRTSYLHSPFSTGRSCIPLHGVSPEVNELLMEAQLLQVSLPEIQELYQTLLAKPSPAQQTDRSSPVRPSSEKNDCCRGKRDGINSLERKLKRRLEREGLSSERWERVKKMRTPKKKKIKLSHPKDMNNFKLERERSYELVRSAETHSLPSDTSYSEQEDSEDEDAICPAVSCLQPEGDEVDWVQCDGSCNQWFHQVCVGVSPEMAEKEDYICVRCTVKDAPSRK
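Compound dilutions met 200 nM (final) KDM5BΔAP for 10 min at room temperature before substrate addition. The substrate mix held 12.5 µM H3K4me3 with cofactors 25 µM α-ketoglutarate and 50 µM Fe²⁺. NADH signal gain over 30 min defined activity.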
* hit, by the source's call; i = inactive; ? = inconclusive; . = no result shown. Shown are actives, neighbours in structure and some others; about 2.8% of the full set was active somewhere.

SMILES	IP6K1 inhibitor	KDM5B inh
COc1ccc(Nc2nccc3c(=O)cc(N4CCOCC4)oc23)cn1	-3.7	31.6µM*
O=C(C1CCCC1)N1CCCC(C(=O)N2CCC(c3nc4ncccc4[nH]3)C2)C1 (configuration not stated)	6.6	.
CN(C)c1cc(=O)c2ccnc(-c3ccccc3F)c2o1	-19.7	i
CC(=O)N1C[C@@H]2CCCN3CCC[C@@H]([C@H]23)[C@H]1CCCC(=O)N1CCN(c2ccccn2)CC1	0.9	31.6µM*
N#Cc1cccc(-c2c(C(=O)NCC(F)(F)F)nc3sccn23)c1	9.6	.
COCCCNC(=O)CNC(=O)c1ccc(-c2cccc(C(F)(F)F)c2)cc1	-3.7	.
O=C(NCC(F)(F)F)C1CCN(c2nc3ncccc3o2)CC1	16.1	.
COc1ccc(C(=O)Nc2ccc3c(c2)CN(Cc2ccc(F)cc2)C(=O)C(C)O3)c(OC)c1 (configuration not stated)	-11.2	31.6µM*
COc1ccccc1-c1cccc(CN2CCCC(C(=O)NCc3cccc(F)c3)C2)c1 (configuration not stated)	6.6	.
CCOC(=O)c1ccc(NC(=O)N2CCc3c(nc4cc[nH]n4c3=O)C2)cc1	0.5	22.4µM*
Cn1c(Cn2cncn2)nnc1C1CCN(Cc2ccc3ccccc3n2)CC1	-17.1	?
COc1cc(CNc2nccc3c(=O)cc(N4CCOCC4)oc23)cc(OC)c1	-9.8	28.2µM*
Cc1ccc(C(=O)NC2CCN(c3cc(-c4ccccc4)[nH]n3)C2)cc1 (configuration not stated)	0.7	14.1µM*
COc1ccc(N2CC3CCC(C2)N3Cc2ccc(-c3cccnc3)cc2)cc1	-8.2	?
CC(C)(C)NC(=O)NC(=O)CSc1nc(C2CC2)nc2ccccc12	.	i
CNC(=O)c1cc(C2CC2)nc2onc(C3CCCN3C(=O)NC(C)(C)c3ccccc3)c12 (configuration not stated)	-2.4	.
O=C(NCCc1ccccc1)C1CCCN(Cc2cccc(-c3ccc(F)cc3F)c2)C1 (configuration not stated)	4.9	.
COc1ccc(-c2cc3c(=O)n(CCNC(=O)c4cc(OC)cc(OC)c4)ccn3n2)cc1	-5.1	i
CN1C(=O)CCCCC1C(=O)NCC1CCN(Cc2cccc(F)c2)CC1 (configuration not stated)	11.3	i
COCCc1noc(C2Cc3ccccc3N2C(=O)CCc2cccc(OC)c2)n1 (configuration not stated)	-0.3	.
O=C(NCCc1ccccc1)C1CC(=O)N(c2n[nH]c3cccc(F)c23)C1 (configuration not stated)	-5.1	i
O=C(c1ccc(-c2ncc3cnc(-c4ccccc4)cn23)cc1)N1CCS(=O)(=O)CC1	-10.7	35.5µM*
CC(=O)Nc1cccc(C(=O)NCc2nnc3ccc(-c4ccc(Cl)cc4)nn23)c1	39.7	?
COc1ccccc1-c1cnc(Nc2ccc(Cl)cn2)c2c1CCO2	-9.3	35.5µM*
COc1ccc(CC2CN(C(=O)c3ccnc(N)c3)CCO2)cc1 (configuration not stated)	5.8	25.1µM*
SMILES	IP6K1 inhibitor	KDM5B inh
O=C(NCCCc1ccccc1)c1cc2cc([N+](=O)[O-])ccc2oc1=O	.	i
CN1C[C@H](NCc2ccc(C(F)(F)F)cc2)CCC[C@@H](C(=O)NC2CC2)CC1=O	-6.1	i
Cc1cccc(OCC(=O)N[C@@H]2CN(c3ncccn3)C[C@H]2CO)c1	0.9	?
COC(=O)c1c(NC(C)=O)c2cc(NC3CCCCC3)cnc2n1CC1CCCO1 (configuration not stated)	6.0	?
COc1ccc(C(=O)NCc2nnc3ccc(-c4ccc(F)cc4)nn23)cc1OC	26.2	?
CC(C)c1noc(-c2cccn3c(CNC(=O)c4ccccn4)nnc23)n1	13.8	25.1µM*
O=C(CNC(=O)c1cccc(-c2ccc(C(F)(F)F)cc2)c1)NC1CCCC1	3.9	.
O=C(NC1CCN(c2cc(-c3ccc(F)cc3)[nH]n2)CC1)c1cccc2[nH]ccc12	7.1	31.6µM*
N#Cc1ccc(CCC(=O)O)cc1	.	i
CCCc1noc(-c2ccn3c(CNC(=O)c4ccccc4F)nnc3c2)n1	7.4	8.91µM*
CC(C)NC(=O)N1CCN2C(=O)c3cc(-c4ccc5c(c4)OCO5)ccc3NC(=O)[C@H]2C1	-12.3	?
CN(C)CCNC(=O)CCC[C@@H]1[C@H]2CCCN3CCC[C@@H](CN1C)[C@@H]23	-4.8	i
COc1ccc(-n2c(=O)c(C(=O)NCc3ccc(F)cc3)nc3cccnc32)cc1	5.3	.
CN(C)c1ccc(-c2nnc([C@H]3CCN(Cc4ccccn4)C3)o2)cc1	20.1	35.5µM*
Clc1cccnc1SCc1cc(Cl)c2c(c1)OCCO2	.	i
O=C(c1nc(-c2ccc(Cl)cc2Cl)c2ccccn12)N1CCN(c2ncccn2)CC1	-7.1	?
CCOc1ccc(CNC2CCCCC2C)cc1 (configuration not stated)	.	i
COc1cccc(C(=O)NCc2nnc3cc(-c4nc(C)no4)ccn23)c1	25.5	28.2µM*
COc1ccc(-c2nc(-c3nnn4c3COC(c3ccccc3Cl)C4)no2)cc1F (configuration not stated)	5.9	12.6µM*
COc1ccc(C(=O)N2CCCC(N3C(=O)c4c(c(C)nn4-c4ccccc4)C3C)C2)cc1 (configuration not stated)	7.7	.
O=C(NCc1cccs1)C1CCN(C(=O)c2ccc(-c3cccs3)cc2)CC1	-16.6	.
OCCN1CCN(c2ccc(-c3nc(-c4cccc(C(F)(F)F)c4)no3)cn2)CC1	5.6	28.2µM*
O=C(N[C@H]1[C@H](O)[C@H](O)C[C@@H]1c1ccc(N2CCOCC2)nc1)c1ccc2c(c1)OCCO2	-1.4	?
Cc1noc([C@@H]2CN(C(=O)c3cccc4[nH]ccc34)C[C@H]2CO)n1	0.6	28.2µM*
Cn1c(=O)c2c(n3c4ccccc4nc13)NC(=O)CC2c1cccc(F)c1 (configuration not stated)	-3.2	?
SMILES	IP6K1 inhibitor	KDM5B inh
NC1CC(c2nnc(COc3ccc4c(c3)CCNCC4)n2C2CC2)C1 (configuration not stated)	5.2	?
NS(=O)(=O)c1ccc(NC(=O)c2c(F)cccc2Cl)cc1	.	i
O=C(NCC1CC1)C1CCN(c2nccc(Nc3ccccc3Cl)n2)CC1	2.5	.
Cc1ccncc1-c1c(C)nn2c1N(Cc1cccc(O)c1)CCC2	0.3	?
CN(C)c1cccc(-c2nccc3c(=O)cc(N(C)C4CCOCC4)oc23)c1	-18.3	28.2µM*
O=C(c1cnn2ncccc12)N1CCOCC1	-6.9	i
COc1ccc(-c2nc(C)nc3c2CN(C(C)=O)CC3)cc1	12.0	?
COc1cccc(N2C(=O)NC(=NC3CCCCC3)C23CCCN([S+](=O)([O-])c2cccc(C(F)(F)F)c2)C3)c1 (configuration not stated)	-16.7	i
COC[C@H]1NC(=O)CC[C@H]1C(=O)N1CCN(c2ccccc2)CC1	12.4	.
O=C(NCc1ccccc1F)c1nc2sccn2c1-c1ccc(C(F)(F)F)cc1	3.2	.
O=C(NC1CCN(Cc2ccc(-c3ccsc3)cc2)C1)c1ccncc1 (configuration not stated)	-3.6	.
O=C(Nc1ccc2nnc(-c3ccc(C(=O)N4CCCCC4)cc3)n2c1)C1CCC1	-10.5	20µM*
CCOC(=O)C1CCN(C(=O)c2cc(-c3ccccc3OC)c3nncn3n2)CC1	0.8	.
Cc1cc(C(=O)NC2CCN(c3ccnc4ccnn34)CC2)ccc1Cl	10.0	.
CC(C)CCn1c(=O)c2cccnc2n(CC(=O)Nc2ccccc2)c1=O	27.5	?
CN(C)C(=O)N1CCCN(c2nc3ncccc3o2)CC1	4.8	28.2µM*
Cc1noc(-c2ccc(OC3CN(C(=O)Nc4ccccc4)C3)cc2)n1	-14.3	i

Screening data as filed in PubChem BioAssay.
